# Calls of active or inactive are those of the source.
# What was measured:
# [1] = binders of probe aFSTL3 on microarray, primary screen, stem cell growth factor project, biochemical, small-molecule microarray, fluorescence 635/667 (AID 1064); conditions: higher = more signal;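 further: measures binding of the biotinylated anti-FSTL3 antibody to printed compounds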
# [2] = binders from COS7 lysate, DM2A8 probe, primary screen, torsin A project, cell lysate, small-molecule microarray, fluorescence 635/667 (AID 1065); conditions: higher = more signal, COS7 lysate expressing mutant human TOR1A
# [3] = binders of probe aFGF2 on microarray, primary screen, stem cell growth factor project, biochemical, small-molecule microarray, fluorescence 635/667 (AID 1067); conditions: higher = more signal;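 further: measures binding of biotinylated aFGF2 protein to printed compounds on slides; z-score merges feature fluorescence and signal-to-noise across triplicate slides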
# [4] = binders of probe aFGF10 on microarray, primary screen, stem cell growth factor project, biochemical, small-molecule microarray, fluorescence 635/667 (AID 1071); conditions: higher = more signal;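 further: score merges 667 nm spot intensity and signal to noise from triplicate slides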
# [5] = target: Neurogenic locus notch homolog protein 2 (Homo sapiens) (UniProt Q04721); assay: Notch2 binders on small-molecule microarrays, primary screen, biochemical, small-molecule microarray, 635 nm fluorescence, stem cell growth factors (AID 1073); conditions: Notch2 binding, higher = more signal
# Sequence of Neurogenic locus notch homolog protein 2 (Homo sapiens) (Q04721 whole entry, looked up, canonical isoform): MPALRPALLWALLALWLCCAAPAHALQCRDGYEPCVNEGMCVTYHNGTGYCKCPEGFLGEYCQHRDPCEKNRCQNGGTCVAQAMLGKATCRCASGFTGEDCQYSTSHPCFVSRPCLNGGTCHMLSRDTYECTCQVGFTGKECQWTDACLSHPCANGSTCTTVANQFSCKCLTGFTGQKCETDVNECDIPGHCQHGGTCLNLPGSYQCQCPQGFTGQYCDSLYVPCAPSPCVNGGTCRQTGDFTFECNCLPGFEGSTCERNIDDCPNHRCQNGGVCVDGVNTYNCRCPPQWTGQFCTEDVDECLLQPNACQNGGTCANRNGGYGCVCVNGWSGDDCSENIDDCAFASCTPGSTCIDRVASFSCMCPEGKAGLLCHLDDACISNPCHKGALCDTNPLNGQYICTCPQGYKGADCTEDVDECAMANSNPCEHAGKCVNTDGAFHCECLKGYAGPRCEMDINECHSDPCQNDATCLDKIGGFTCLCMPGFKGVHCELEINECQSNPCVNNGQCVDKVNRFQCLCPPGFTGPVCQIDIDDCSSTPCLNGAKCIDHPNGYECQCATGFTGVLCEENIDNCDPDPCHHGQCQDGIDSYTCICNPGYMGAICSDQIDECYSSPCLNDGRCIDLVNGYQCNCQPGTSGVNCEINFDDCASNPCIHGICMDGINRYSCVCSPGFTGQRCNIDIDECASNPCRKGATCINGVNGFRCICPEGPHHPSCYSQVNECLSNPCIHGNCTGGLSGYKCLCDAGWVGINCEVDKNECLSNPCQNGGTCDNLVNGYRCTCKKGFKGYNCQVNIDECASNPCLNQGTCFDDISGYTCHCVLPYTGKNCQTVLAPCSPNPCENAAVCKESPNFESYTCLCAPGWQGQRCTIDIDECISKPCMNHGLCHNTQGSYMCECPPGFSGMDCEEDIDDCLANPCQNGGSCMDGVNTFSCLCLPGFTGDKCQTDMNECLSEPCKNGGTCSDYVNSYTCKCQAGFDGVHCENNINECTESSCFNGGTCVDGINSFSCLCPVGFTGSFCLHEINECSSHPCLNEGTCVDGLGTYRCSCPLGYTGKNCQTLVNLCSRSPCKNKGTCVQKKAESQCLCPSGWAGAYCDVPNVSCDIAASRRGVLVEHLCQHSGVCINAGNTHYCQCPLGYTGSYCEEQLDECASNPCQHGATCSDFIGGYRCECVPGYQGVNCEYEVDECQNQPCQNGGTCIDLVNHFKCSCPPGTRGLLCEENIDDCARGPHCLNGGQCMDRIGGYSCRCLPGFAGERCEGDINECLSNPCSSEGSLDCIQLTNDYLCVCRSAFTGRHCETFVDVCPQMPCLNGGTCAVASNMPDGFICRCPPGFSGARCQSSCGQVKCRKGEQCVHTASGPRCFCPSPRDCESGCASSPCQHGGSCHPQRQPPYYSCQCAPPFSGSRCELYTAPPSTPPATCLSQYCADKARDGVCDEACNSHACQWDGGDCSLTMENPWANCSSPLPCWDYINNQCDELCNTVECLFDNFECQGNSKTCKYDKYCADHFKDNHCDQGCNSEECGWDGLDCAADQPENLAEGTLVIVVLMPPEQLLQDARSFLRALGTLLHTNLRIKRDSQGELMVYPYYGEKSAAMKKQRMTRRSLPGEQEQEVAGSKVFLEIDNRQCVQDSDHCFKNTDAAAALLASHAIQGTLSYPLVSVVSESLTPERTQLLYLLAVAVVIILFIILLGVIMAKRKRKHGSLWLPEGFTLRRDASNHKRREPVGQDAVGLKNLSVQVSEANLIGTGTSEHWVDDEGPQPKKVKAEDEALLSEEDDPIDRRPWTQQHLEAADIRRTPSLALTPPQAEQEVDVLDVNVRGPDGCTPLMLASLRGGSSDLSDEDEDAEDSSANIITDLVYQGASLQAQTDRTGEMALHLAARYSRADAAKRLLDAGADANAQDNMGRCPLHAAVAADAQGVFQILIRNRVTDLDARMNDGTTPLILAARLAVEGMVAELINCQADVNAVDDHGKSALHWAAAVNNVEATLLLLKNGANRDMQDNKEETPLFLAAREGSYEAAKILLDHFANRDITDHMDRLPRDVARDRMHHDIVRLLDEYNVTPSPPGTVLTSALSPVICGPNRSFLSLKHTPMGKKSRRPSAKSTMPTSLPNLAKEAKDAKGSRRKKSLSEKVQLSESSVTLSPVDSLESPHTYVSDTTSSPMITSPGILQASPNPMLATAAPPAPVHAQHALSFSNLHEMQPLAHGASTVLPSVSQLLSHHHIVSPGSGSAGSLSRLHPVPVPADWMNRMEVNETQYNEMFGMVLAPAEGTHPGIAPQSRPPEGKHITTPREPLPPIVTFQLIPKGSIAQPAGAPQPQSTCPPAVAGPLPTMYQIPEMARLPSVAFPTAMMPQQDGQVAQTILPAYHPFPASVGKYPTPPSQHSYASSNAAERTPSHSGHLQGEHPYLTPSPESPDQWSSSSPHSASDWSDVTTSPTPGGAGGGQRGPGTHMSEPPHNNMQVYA
# [6] = target: Pro-neuregulin-1, membrane-bound isoform (Homo sapiens) (UniProt Q02297); assay: NRG1 binders on small-molecule microarrays, primary screen, psychiatric disease protein project, biochemical, small-molecule microarray, fluorescence 635/667 (AID 1075); conditions: NRG1 binding, 635 nm fluorescence, higher = more signal;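 further: score combines 667 nm spot fluorescence with signal to noise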
# Sequence of Pro-neuregulin-1, membrane-bound isoform (Homo sapiens) (Q02297 whole entry, looked up, the tested form may be a part, canonical isoform): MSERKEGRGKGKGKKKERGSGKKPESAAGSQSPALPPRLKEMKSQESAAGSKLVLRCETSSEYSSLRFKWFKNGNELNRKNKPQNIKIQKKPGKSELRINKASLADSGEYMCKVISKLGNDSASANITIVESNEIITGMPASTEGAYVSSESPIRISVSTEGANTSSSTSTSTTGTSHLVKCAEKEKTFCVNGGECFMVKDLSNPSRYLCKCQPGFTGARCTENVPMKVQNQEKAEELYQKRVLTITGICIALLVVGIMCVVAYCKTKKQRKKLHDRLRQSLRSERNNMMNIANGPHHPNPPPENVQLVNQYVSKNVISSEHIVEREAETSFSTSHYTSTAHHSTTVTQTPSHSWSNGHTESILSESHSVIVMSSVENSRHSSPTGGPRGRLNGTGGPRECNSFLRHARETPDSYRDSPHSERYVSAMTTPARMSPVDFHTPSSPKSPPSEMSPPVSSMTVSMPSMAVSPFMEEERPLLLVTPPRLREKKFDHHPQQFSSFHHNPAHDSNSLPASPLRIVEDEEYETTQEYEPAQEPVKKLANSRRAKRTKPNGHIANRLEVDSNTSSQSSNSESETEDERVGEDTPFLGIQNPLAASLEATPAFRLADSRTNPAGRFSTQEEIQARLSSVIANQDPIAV
# [7] = tested on: Neuregulin-1 EGF-like domain; assay: binders of neuregulin-1 EGF-like domain, primary screen, biochemical, small-molecule microarray, 635 nm fluorescence (AID 1081); conditions: small-molecule microarray binding, higher = more signal;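 further: binding of the protein to compounds printed on small-molecule microarray slides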
# [8] = FRG1 promoter luciferase signal modulators, primary screen, FRG1 inhibition for FSHD, cell-based, C2C12 myotubes, firefly/Renilla luciferase, luminescence (AID 1084); conditions: higher = more signal, called active from +8 up or from −8 down
# [9] = binders of probe aFST on microarray, primary screen, stem cell growth factor project, biochemical, small-molecule microarray, fluorescence 635/667 (AID 1086); conditions: higher = more signal;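 further: score merges 667 nm fluorescence with signal-to-noise of each printed compound spot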
# [10] = binders of probe aHhip on microarray, primary screen, stem cell growth factor project, biochemical, small-molecule microarray, fluorescence 635/667 (AID 1087); conditions: higher = more signal;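 further: score merges spot fluorescence at 667nm with spot signal to noise ratio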
# [11] = tested on: PRMT1 (protein arginine N-methyltransferase 1); assay: PRMT1 binders on small-molecule microarrays, primary screen, biochemical, small-molecule microarray, 635 nm fluorescence (AID 1088); conditions: small-molecule microarray binding, higher = more signal;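 further: binding of Prmt1 protein to compounds spotted on small-molecule microarray slides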
# [12] = yeast growth modulation, basal conditions, primary screen, YJM789 clinical isolate, OD600, 24 h (AID 1089);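 further: growth of clinical yeast isolate S. cerevisiae YJM 789 seeded 1000 cells per well; test concentration not given here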; conditions: S. cerevisiae YJM789 growth, higher = more signal, called active from +8 up or from −8 down
# [13] = fission yeast growth modulation, primary screen, strain 972, OD600, 24 h, no modulator (AID 1090);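 further: basal condition with compound alone and no growth modifier present; test concentration not given here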; conditions: S. pombe 972 growth, higher = more signal, called active from +8 up or from −8 down
# [14] = S. cerevisiae growth modulation with rapamycin, primary screen, strain BY4716, OD600, 96 h (AID 1091); conditions: higher = more signal, called active from +8 up or from −8 down; further: test concentration not given here
# [15] = target: Torsin-1A-interacting protein 2 (Homo sapiens) (UniProt Q8NFQ8); assay: LULL1 binders on small-molecule microarray, primary screen, cell lysate, human LULL1 lysate, 635/667 nm fluorescence (AID 1092); conditions: hLULL1 lysate binding, 635 nm fluorescence, higher = more signal;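 further: probe is lysate of COS7 cells overexpressing human LULL1; score merges per-feature 667 nm fluorescence with signal-to-noise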
# Sequence of Torsin-1A-interacting protein 2 (Homo sapiens) (Q8NFQ8 whole entry, looked up): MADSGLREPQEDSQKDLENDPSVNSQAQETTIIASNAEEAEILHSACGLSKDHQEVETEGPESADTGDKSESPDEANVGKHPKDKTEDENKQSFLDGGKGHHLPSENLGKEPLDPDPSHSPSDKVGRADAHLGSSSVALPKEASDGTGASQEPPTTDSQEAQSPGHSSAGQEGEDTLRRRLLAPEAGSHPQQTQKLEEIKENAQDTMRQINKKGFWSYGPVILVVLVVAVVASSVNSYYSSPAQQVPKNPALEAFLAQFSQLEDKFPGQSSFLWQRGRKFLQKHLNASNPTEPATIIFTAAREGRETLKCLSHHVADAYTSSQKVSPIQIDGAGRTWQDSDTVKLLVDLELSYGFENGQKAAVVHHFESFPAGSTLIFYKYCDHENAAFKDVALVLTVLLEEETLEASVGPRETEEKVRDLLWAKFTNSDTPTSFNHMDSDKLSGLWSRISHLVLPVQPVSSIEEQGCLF
# [16] = E. coli growth modulation, two-sided OD650, primary screen, E. coli filamentation project, strain DRC41, 24 h (AID 1093); conditions: OD650, 24 h, higher = more signal, called active from +8 up or from −8 down;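 further: MC1000 strain lacking acrAB efflux and sulA so SOS filamentation is blocked; test concentration not given here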
# [17] = small-molecule microarray binders of probe aLefty2, primary screen, biochemical, biotinylated probe, 635/667 nm fluorescence (AID 1094); conditions: higher = more signal;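 further: score merges spot fluorescence near 667 nm with spot signal-to-noise ratio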
# [18] = tested on: Noggin (protein binding on small-molecule microarray); assay: Noggin binders on small-molecule microarray, primary screen, biochemical, 635/667 nm fluorescence (AID 1095); conditions: 635 nm fluorescence, higher = more signal;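 further: score merges 667 nm feature fluorescence with signal to noise over triplicate slides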
# [19] = target: Neurogenic locus notch homolog protein 3 (Homo sapiens) (UniProt Q9UM47); assay: NOTCH3 binders on small-molecule microarray, primary screen, biochemical, 635/667 nm fluorescence (AID 1096); conditions: NOTCH3 binding, 635 nm fluorescence, higher = more signal
# [20] = small-molecule microarray binders of probe aEGFR, primary screen, biochemical, biotinylated probe, 635/667 nm fluorescence (AID 1097); conditions: higher = more signal;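 further: probe is a biotinylated anti-EGFR antibody binding compounds printed on slides; score combines fluorescence near 667 nm and signal to noise of each spot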
Compound,composite z-score [1],composite z-score [2],composite z-score [3],composite z-score [4],composite z-score [5],composite z-score [6],composite z-score [7],z-score [8],composite z-score [9],composite z-score [10],composite z-score [11],z-score [12],z-score [13],z-score [14],composite z-score [15],z-score [16],composite z-score [17],composite z-score [18],composite z-score [19],composite z-score [20]
O=C(NC1CC1)[C@@H]1c2ccccc2C(=O)N(Cc2ccccc2)[C@H]1c1ccc(CO)cc1,0.176,-0.301,-0.0606,0.207,-0.454,1.4,1.4,-2.71 (inactive),0.646,-0.493,0.449,0.763 (inactive),0.109 (inactive),0.0225 (inactive),2.63,0.958 (inactive),-0.479,-0.43,-0.0341,-0.366
CCCCN1CC=CC23O[C@@H]4/C=C\CCC(C)OC(=O)C4[C@H]2C(=O)N(CCCCCCO)[C@@H]3C1=O (stereo not given in full),0.666,0.345,-0.0712,0.867,-0.625,0.272,1.59,0.189 (inactive),-0.213,-0.119,-0.969,-0.287 (inactive),-0.737 (inactive),0.045 (inactive),1.4,0.272 (inactive),-0.212,-0.806,-0.407,-0.313
COc1ccc([Si](C)(C)[C@@H]2[C@@H](CCn3cc([C@H](O)c4ccccc4)nn3)O[C@]3(C(=O)N(Cc4ccc(N5CCOC5=O)cc4)c4ccccc43)[C@H]2C)cc1,-0.28,0.882,-0.0658,0.512,0.62,0.61,0.825,0.216 (inactive),0.137,0.0854,1.55,-0.113 (inactive),0.984 (inactive),2.04 (inactive),0.995,1.87 (inactive),0.047,1.01,1.12,0.0711
COc1ccccc1CN1C(=O)c2ccccc2[C@@H](C(=O)NC(C)C)[C@@H]1c1ccc(CO)cc1,-0.0001,-0.487,0.0451,0.761,1.53,1.13,1.31,-1.41 (inactive),0.676,0.281,1.51,-0.309 (inactive),-0.0831 (inactive),-0.352 (inactive),2.36,1.02 (inactive),0.12,0.885,1.09,0.14
COc1ccccc1CN1C(=O)c2ccccc2[C@](Cc2ccccc2I)(C(=O)NC(C)C)[C@@H]1c1ccc(CO)cc1,-0.515,0.49,-0.0296,0.732,1.43,1.7,1.15,-2.79 (inactive),0.614,0.0373,1.53,0.188 (inactive),0.0889 (inactive),0.152 (inactive),2.05,-1.01 (inactive),-0.158,1.22,1.06,0.0583
CC(C)N1CC=CC23O[C@@H]4C=CCOC(=O)[C@@H]4[C@H]2C(=O)N(C(C)CO)[C@@H]3C1=O (stereo not given in full),0.377,-1.2,-0.071,-0.536,-1.11,2.17,0.9,0.106 (inactive),-0.508,-0.593,-1,-0.741 (inactive),-0.06 (inactive),-0.0277 (inactive),-0.163,-0.0334 (inactive),0.119,-1.03,-0.66,-0.199
NC(=O)NCC#Cc1ccc2c(c1)[C@]1(C(=O)N2)[C@H](C(=O)Nc2nc3ccccc3s2)[C@H]2C(=O)O[C@H](c3ccccc3)[C@H](c3ccccc3)N2[C@@H]1c1ccc(O)cc1,0.187,0.544,-0.0415,0.604,0.455,0.339,-0.15,1.46 (inactive),0.623,0.142,1.41,3.89 (inactive),3.26 (inactive),7.47 (inactive),-0.569,2.01 (inactive),0.14,0.614,1.05,-0.0701
CC=CC(O)C1C=CC2C(=O)N(C)C(=O)C2N1Nc1ccc([N+](=O)[O-])cc1[N+](=O)[O-] (stereo not given),0.028,-0.183,-0.185,-0.0156,-0.346,1.2,1.29,0.639 (inactive),-0.441,0.312,0.0758,0.837 (inactive),0.325 (inactive),1.67 (inactive),3.57,-1.06 (inactive),-0.0478,-0.448,-0.44,-0.342
C=C[C@@H](C)[C@H](OC(=O)Nc1ccc(SC)cc1)c1ccc(OCCO)cc1,0.342,-0.272,-0.215,-0.542,-0.713,1.8,1.22,6.28 (inactive),-0.375,-0.0538,-0.0446,0.103 (inactive),-1.02 (inactive),-0.32 (inactive),0.721,1.18 (inactive),-0.136,0.362,0.405,-0.105
[N-]=[N+]=Nc1ccccc1[C@@H]1OC(c2ccc(OCCCO)cc2)=N[C@]1(CCS(=O)(=O)c1ccccc1)C(=O)NCCN1CCOCC1,0.483,1.88,0.0315,0.664,1.58,0.806,1.25,1.2 (inactive),0.925,0.417,1.55,-0.564 (inactive),-0.727 (inactive),0.519 (inactive),3.15,0.0992 (inactive),0.383,0.038,0.808,0.354
